Marburg entry inh: qHTS for inhibitors of binding or entry into cells for Marburg Virus | Marburg virus pseudotyped entry inhibition, cell reporter | Potency, µM (series often up to 37.8 µM), usual class: inhibitors | 1.8% of 300,000 active; calls by dose curve; tested in HEK293 cells
HCMV inh: qHTS Assay for inhibitors of the human cytomegalovirus (HCMV); HFF cells, HCMV-luciferase reporter, 72 h; stronger effect = lower value; activity change, negative = inhibition, % at 57.5 µM; 4.5% of 410,000 active; AID 1259415, 2018; in the data active = activity change below about -60%; inconclusive = no clear call, values can overlap the other calls; inactive = above about -39%
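After 16 h attachment at 37C, HFF cells received test compound and HCMV-luciferase (1 PFU/cell); reporter luminescence read 72 h later, data normalized against buffer-only and known inhibitor Salinomycin.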
Pf growth 96h: Primary qHTS for delayed death inhibitors of the malarial parasite plastid, 96 hour incubation; P. falciparum luciferase reporter growth, 96 h; Potency, µM (series often up to 28.7 µM), actives largely listed as inhibitors; 6.9% of 320,000 active; AID 504834, 2011
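Two-generation exposure (96 h) targets delayed-death phenotype. Reporter parasites carrying integrated firefly luciferase, in red cells at 2% hematocrit and 0.05% parasitemia final, kept at 37 C, 5% CO2; luminescence loss indicates inhibition.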
LASV entry inh: qHTS for Inhibitors of binding or entry into cells for Lassa Virus; Lassa virus pseudotype entry inhibition, cell reporter; Potency, µM (highest dose often 37.9 µM), usual class: inhibitors; 1.2% of 300,000 active; calls by dose curve; tested in HEK293 cells; note: nearly all actives have a fitted effect of over 50% in size
HCV inh: qHTS Assay for Inhibitors of Hepatitis C Virus (HCV). Huh7.5.1 HCVcc-Cre infection, luciferase reporter, 44 h. Potency, µM (top dose mostly 41.8 µM), hits mostly inhibitors. 3.4% of 340,000 active
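Cells (1,000/well) were plated 4 h before compound, then infected with HCVcc-Cre virus (~0.5 moi). After 44 h further culture, infection was read as luciferase luminescence following a 15 min substrate incubation at room temperature.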
Pf growth 48h: Primary qHTS for delayed death inhibitors of the malarial parasite plastid, 48 hour incubation. 5.9% of 310,000 active. P. falciparum luciferase growth in erythrocytes, 48 h. Potency, µM (titrated, usually from 28.7 µM), most hits filed as inhibitors
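First compound was added to culture medium, then infected red cells at 0.1% parasitemia and 2% hematocrit (final). After incubation at 37 C under 5% CO2, luciferase detection reagent was dispensed and light output recorded.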
HCV confirm: qHTS Assay for Inhibitors of Hepatitis C Virus (HCV): Confirmation Assay for Cherry-picked Compounds; AID 720575, 2013; HCVcc-Cre infectious virus cell assay, luciferase, inhibition; 78% of 640 active; shares compounds with HCV inh; Potency, µM (highest dose often 41.8 µM), hits mostly inhibitors; note: nearly all actives have a fitted effect of over 80% in size
HCV cytotox: qHTS Assay for Inhibitors of Hepatitis C Virus (HCV): Cytotoxicity Counterscreen for Cherry-picked Compounds; 22% of 640 active; shares compounds with HCV inh; Potency, µM (titrated, usually from 41.8 µM), usual class: inhibitors; HCV host cell line cytotoxicity counterscreen; AID 720576, 2013;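 note: 44 h compound exposure; nearly all actives have a fitted effect of over 55% in size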
A number is an active result; [ ] = dose if it differs, or a comment. This is a sample that favours compounds with a hit; in the whole collection about 14% have one here. Unless noted, calls come from the whole dose curve; as a rule, active = well fitted curve in the direction sought with a large enough effect; inconclusive = small, poorly fitted or top-dose-only effect, or another doubt; inactive = no such curve, though single readings can be large; an effect the other way counts as inactive or inconclusive.

Screening Cc1cc(Cl)ccc1NC(=O)NC1CCN(S(=O)(=O)c2ccc(F)cc2)CC1 returned Marburg entry inh inactive, HCMV inh inactive, Pf growth 96h inconclusive, LASV entry inh inconclusive, HCV inh 4.5µM, HCV confirm 11µM and HCV cytotox inactive.
COc1ccccc1NS(=O)(=O)c1cc(C(=O)NC2CCN(Cc3ccccc3)CC2)ccc1C was read as HCMV inh -62, HCV inh 5.6µM, HCV confirm 2.8µM and HCV cytotox 2.2µM.
CCCCn1c(=N)n(CC(O)COc2cccc(C)c2)c2ccccc21 (stereo not given) was read as Marburg entry inh inconclusive, HCMV inh -63, Pf growth 96h inconclusive, LASV entry inh inconclusive, HCV inh 8.9µM, Pf growth 48h 7.4µM, HCV confirm 14µM and HCV cytotox inconclusive.
CN=c1sc2c(n1C)C(=O)c1ccccc1C2=O was read as Marburg entry inh inconclusive, HCMV inh inactive, LASV entry inh inconclusive, HCV inh inconclusive, HCV confirm 31µM and HCV cytotox 28µM.
COc1ccc2c(c1)c1c(c(=O)n(-c3ccccc3C)c(=O)n1CC(N)=O)n2C was read as HCMV inh inactive and LASV entry inh inactive.
`CCc1ccc2[nH]c(=O)c(CN(Cc3ccccc3OC)Cc3nnnn3Cc3ccco3)cc2c1` gave Marburg entry inh inconclusive, HCMV inh inactive, Pf growth 96h inconclusive, LASV entry inh inconclusive, HCV inh 8.9µM, Pf growth 48h 4.7µM, HCV confirm 25µM and HCV cytotox inactive.
`CC#CC[N+](C)(C)CCCCCCCCCCCC` gave Marburg entry inh 10µM, HCMV inh -101, Pf growth 96h 0.59µM, LASV entry inh inconclusive, HCV inh 5µM, Pf growth 48h 2.9µM, HCV confirm 14µM and HCV cytotox inactive.
For O=C(NCc1ccccc1F)C1CCCN1C(=O)Nc1ccc(Cl)cc1 (stereo not given) the results were HCMV inh inactive, Pf growth 96h inactive, HCV inh inactive and Pf growth 48h inactive[0.00184 µM].
`COc1ccccc1CNC(=O)Cc1csc(NC(=O)Nc2ccccc2OC)n1` gave Marburg entry inh inconclusive, HCMV inh inactive, Pf growth 96h 13µM, LASV entry inh inconclusive, HCV inh inconclusive, Pf growth 48h inconclusive, HCV confirm 18µM and HCV cytotox inactive.
Screening CN(CCOc1ccc(C=C2C(=O)NC(=O)NC2=O)cc1)c1ccccn1 returned HCMV inh inactive, Pf growth 96h inactive, HCV inh inactive and Pf growth 48h inactive.
`O=C(CN1C(=O)c2ccccc2C1=O)NN1C(=O)c2ccccc2C1=O` gave Marburg entry inh inactive, HCMV inh inactive, Pf growth 96h inactive, LASV entry inh inactive, HCV inh inactive and Pf growth 48h inactive.
For Cc1cc2c(cc1C)CN(c1ccccc1)C2 the results were HCMV inh inactive, Pf growth 96h inconclusive, HCV inh inactive and Pf growth 48h inactive.
Screening Cc1noc(C)c1C(=O)N(C)CC(=O)Nc1ccc(F)c(F)c1F returned Marburg entry inh inactive, HCMV inh inactive, Pf growth 96h inactive, LASV entry inh inactive, HCV inh inactive and Pf growth 48h inactive.
Screening C=C1C(=O)O[C@@]23[C@H]1CC[C@@H](C)[C@@H]2CC[C@@]1(C)O[C@@H]31 returned HCV inh 2.8µM, HCV confirm inconclusive and HCV cytotox inactive.
Screening O=C(CCC(=O)NNc1nc2ccccc2c2nc(-c3ccccc3)nn12)NCCCN1CCOCC1 returned Marburg entry inh inactive, HCMV inh inactive, Pf growth 96h inconclusive, LASV entry inh inactive, HCV inh inactive and Pf growth 48h inactive.
For Cc1cc(C)c2cc(C(=O)N3CCc4ccccc4C3)[nH]c2c1 the results were Marburg entry inh inactive, HCMV inh inactive, Pf growth 96h inactive, LASV entry inh inactive, HCV inh inconclusive, Pf growth 48h inactive, HCV confirm inconclusive and HCV cytotox inactive.
Screening COc1ccc(-c2csc(NC(C)c3nc4cc(Cl)c(Cl)cc4n3CCCO)n2)cc1 (stereo not given) returned HCMV inh inactive, HCV inh 8.9µM, HCV confirm 13µM and HCV cytotox inactive.
Screening CCOC(=O)c1c(-c2ccccc2)oc2ccc(NS(=O)(=O)c3ccc(C(C)C)cc3)cc12 returned Marburg entry inh inactive, HCMV inh inactive and LASV entry inh inactive.
Screening CCOC(=O)C1=C(C)N=c2s/c(=C/c3ccco3)c(=O)n2C1c1cccc(OC)c1 (stereo not given) returned Marburg entry inh inconclusive, Pf growth 96h inactive, LASV entry inh inconclusive, HCV inh inconclusive, Pf growth 48h inconclusive, HCV confirm inconclusive and HCV cytotox inactive.
Screening COc1cc(/C=C/C(=O)NC2CCCCC2)cc(OC)c1OC returned Marburg entry inh inactive, HCMV inh inactive, Pf growth 96h inconclusive, LASV entry inh inactive, HCV inh inconclusive, Pf growth 48h inactive, HCV confirm inconclusive and HCV cytotox inactive.
Screening CCC1CCCCN1C(=O)c1cc(COc2ccc3ncccc3c2)on1 (stereo not given) returned Marburg entry inh inconclusive, HCMV inh -91, Pf growth 96h inconclusive, LASV entry inh inconclusive, HCV inh 3.2µM, Pf growth 48h inactive, HCV confirm 1.8µM and HCV cytotox 3.1µM.
Screening COc1ccc2cc3cc(C(=O)N4CCN(c5cccc(C(F)(F)F)c5)CC4)sc3nc2c1 returned Marburg entry inh inactive, HCMV inh inactive and LASV entry inh inactive.
COc1ccccc1Nc1nc(-c2sc(N)nc2C)cs1 was read as HCMV inh inactive, Pf growth 96h inconclusive, HCV inh inactive and Pf growth 48h inactive.
For CCN(C(=O)CSc1nnc(COc2cccc(C)c2)o1)c1nc(C)cs1 the results were Marburg entry inh inactive, HCMV inh inactive, Pf growth 96h inconclusive, LASV entry inh inactive, HCV inh inactive and Pf growth 48h inactive.
`Cc1ccc(-n2nc3c(N4CCC(C(=O)N5CCN(C)CC5)CC4)nnc(C)c3c2C)cc1` gave HCMV inh inconclusive, Pf growth 96h inconclusive, HCV inh 4.5µM, Pf growth 48h inconclusive, HCV confirm 16µM and HCV cytotox inactive.
For CC1=C(O)C(=O)C(c2c(C)cc(C)c(Br)c2C)=C(O)C1=O the results were HCMV inh inactive.
